High-throughput results (PubChem)
PKM2 activator: PKM2 (human) enzyme activation | AID 1631 | Potency, µM (titrated, usually from 57.5 µM), usual class: activators | purified PKM2, Kinase-Glo ATP luminescence, activation; response scale: 0% is enzyme alone, no compound | 260,000 tested, 0.34% active | P14618; further: nearly all actives have a fitted effect of over 55% in size
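hPK-M2, >95% pure; 0.1 mM ADP / 0.5 mM PEP final; imidazole pH7.2 buffer w/ 7 mM MgCl2, 50 mM KCl; 1 h RT; Kinase-Glo lum. Intermediate enzyme activity for dual inhibitor/activator qHTS.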
TrxR1 substrate: substrates of rat thioredoxin reductase 1; purified TrxR1 substrate turnover, NADPH consumption readout; 390,000 tested, 0.01% active; Potency, µM (top dose mostly 114 µM); O89049; further: nearly all actives have a fitted effect of over 50% in size
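Rat TrxR1, dispensed at 90 nM, was prereduced with 400 uM NADPH (final) for 5 min at ~22 deg C, then incubated with compound 15 min before 400 uM selenite. A first-read NADPH fluorescence drop versus no-compound background flagged substrates.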
GALK inhibitor: blocks human galactokinase activity; P51570; Purified GALK, Kinase-Glo residual ATP luminescence; Potency, µM (highest dose often 57.5 µM), hits mostly inhibitors; 270,000 tested, 0.007% active; AID 1868
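Human GALK (5 nM) with 35 uM ATP and 100 uM galactose in 20 mM HEPES pH 8.0, 5 mM MgCl2, 60 mM NaCl, 1 mM DTT, 0.01% BSA. After 1 h at room temperature, leftover ATP was read by Kinase-Glo Plus luminescence.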
PI4K2A block: blocks human PI4K2A kinase activity | Q9BTU6 | 420,000 tested, 0.13% active | activity change, negative = inhibition, % at 76.9 µM | purified PI4K2A, ADP-Glo luminescence, 1 h; active compounds read low; in the data active means activity change below about -50%; inconclusive means mostly about -30% to -49%
Target sequence (Q9BTU6 whole entry, looked up): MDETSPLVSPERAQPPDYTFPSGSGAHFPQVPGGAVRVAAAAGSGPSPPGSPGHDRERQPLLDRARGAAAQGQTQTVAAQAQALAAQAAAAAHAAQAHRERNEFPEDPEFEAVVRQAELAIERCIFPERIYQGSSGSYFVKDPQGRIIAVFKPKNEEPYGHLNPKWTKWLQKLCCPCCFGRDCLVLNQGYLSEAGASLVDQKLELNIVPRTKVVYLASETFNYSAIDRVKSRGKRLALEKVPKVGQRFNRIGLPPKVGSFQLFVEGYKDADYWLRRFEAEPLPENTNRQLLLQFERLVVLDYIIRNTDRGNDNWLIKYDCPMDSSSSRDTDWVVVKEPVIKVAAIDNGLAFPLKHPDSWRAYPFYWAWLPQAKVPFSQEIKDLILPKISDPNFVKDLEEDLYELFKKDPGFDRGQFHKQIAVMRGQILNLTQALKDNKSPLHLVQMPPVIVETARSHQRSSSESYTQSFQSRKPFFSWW
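Compounds are screened against recombinant PI4K2A using PI as substrate and ATP, the latter dispensed at 300 microM. Reactions run one hour at ambient temperature before ADP-Glo detection; full inhibition defined by wells lacking enzyme.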
rTrxR1 inhibitor: rat TrxR1 inhibition; O89049; 390,000 tested, 1% active; Potency, µM (highest dose often 114 µM), most hits filed as inhibitors; recombinant rTrxR1, NADPH fluorescence consumption, selenite substrate; AID 588453; further: nearly all actives have a fitted effect of over 65% in size
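Rat TrxR1 (90 nM in the dispensed reagent) was pre-reduced with 400 uM NADPH for 5 min at room temperature, then incubated with compound for 15 min. After 400 uM selenite was added, NADPH fluorescence (Ex 340/Em 450 nm) was followed for 8 min.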
Hits are given with their value; n = inactive; u = inconclusive; x = not tested or not shown; ! = a repeat was not active; [ ] = dose if it differs, or a comment. An excerpt weighted towards active compounds, which were near 1.2% of everything screened. Unless noted, the call rests on the fitted dose curve; in most records, active means well fitted curve in the direction sought with a large enough effect; inconclusive means small, poorly fitted or top-dose-only effect, or another doubt; inactive means no such curve, though single readings can be large; an effect the other way counts as inactive or inconclusive.

SMILES	PKM2 activator	TrxR1 substrate	GALK inhibitor	PI4K2A block	rTrxR1 inhibitor
O=c1c(C(c2ccc(Cl)cc2)c2c(O)nc3n(c2=O)CCS3)c(O)nc2n1CCS2	n	n	n	n	10µM
COc1cc2nc(N3CCCN(C)CC3)nc(NC3CCNCC3)c2cc1OC	x	n	x	x	n
CCc1cc(C(=O)/C=C/c2cc3c(cc2C)OCCO3)c(O)cc1O	x	n	x	x	n
O=S(=O)(c1cccc(Br)c1)N1CCN(S(=O)(=O)c2ccc3c(c2)OCCO3)CC1	x	n	x	n	n
CCOC(=O)[C@]12CCCC=C1N(CCCOC)C(=O)[C@@H]2CC(=O)NCc1ccccc1	x	x	x	n	x
Cc1nc2scc(-c3ccccc3)c2c(=O)n1N=C1C=CC(=O)C=C1	n	n	n	n	3.2µM
O=C(Nc1ccc2ccccc2c1)c1cnccn1	n	n	n	n	n
Oc1ccccc1CNc1ccc(Br)cn1	32µM	n	n	n	n
Cc1cc(-c2cc(-c3ccc(Cl)cc3)nc(N)c2C#N)co1	u	n	n	n	u
N#C/C(=C\c1cccnc1)C(=O)Nc1cccc(Cl)c1	5.6µM	n	n	n	n
CCOC(=O)CNC(c1ccccc1)c1cc(Br)ccc1NC(=O)CCN1CCOCC1 (stereo unspecified)	u	n	n	n	u
CCc1ccccc1NC(=O)CNC(=O)c1ccc(S(=O)(=O)NCc2ccco2)cc1	x	x	x	n	x
COc1ccc(S(=O)(=O)n2nc(OC(C)=O)cc2N)cc1	n	n	n	n	17.8µM
O=S(=O)(c1ccccc1)c1cc(O)ccc1O	n	n	n	n	u
COCCn1nnnc1C(c1cc2cc(C)ccc2[nH]c1=O)N1CCCCCC1 (stereo unspecified)	n	n	n	n	4.5µM
c1ccc(Cn2c(SCc3nc4ccccc4s3)nnc2-c2ccco2)cc1	n	n	n	u	10µM
NC[C@H]1O[C@H](O[C@H]2[C@H](O[C@@H]3O[C@H](CO)[C@@H](O)[C@H]3O)C(O)[C@H](N)C[C@@H]2N)[C@H](N)[C@@H](O)[C@@H]1O (stereo partly specified)	x	x	x	n	x
C=Cc1c(C)c2cc3[nH]c(cc4nc(cc5nc(cc1[nH]2)C(C)=C5CCC(=O)O)C(CCC(=O)O)=C4C)c(C)c3C=C	x	n	x	u	5.3µM!
Cc1cc(C)c2cc(C(O)c3nnnn3Cc3ccccc3)c(=O)[nH]c2c1 (stereo unspecified)	13µM	n	n	n	n
COc1cccc(NC(=O)c2cnc(SCC(=O)N3CCOCC3)n(C)c2=O)c1	x	n	x	n	n
O=S(=O)(c1ccccc1)N1CCN(S(=O)(=O)c2ccccc2)CC1	x	n	x	x	n
Cc1cccc(N2C(=O)CSC23C(=O)N(CC(=O)NCc2ccccc2Cl)c2ccccc23)c1 (stereo unspecified)	x	n	x	n	n
CCOc1ccc(C(=O)NC(=S)Nc2ncccc2C)cc1[N+](=O)[O-]	n	n	n	n	n
COc1cc(OC)c(NC(=O)c2nn(C)c3c2COc2ccccc2-3)cc1Cl	x	n	x	n	16µM
COc1ccc(N2CC3=C(C2=O)C(c2ccc(Br)cc2)NC(=O)N3C)cc1 (stereo unspecified)	x	n	x	n	n
SMILES	PKM2 activator	TrxR1 substrate	GALK inhibitor	PI4K2A block	rTrxR1 inhibitor
CC(=O)/C=C/n1c(=S)oc2ccccc21	n	n	n	n	3.2µM
O=C(/C=C/c1ccc(Br)o1)NCCCN1CCOCC1	n	n	n	n	8.9µM
COC(=O)[C@]12C[C@H](CC(=O)NCc3ccccc3)C(=O)N(CCC3=CCCCC3)C1=C[C@H](C1CCCC1)O[C@@H]2C	x	x	x	n	x
Cc1ccc(/C=C/S(=O)(=O)NCC(=O)OCC(=O)Nc2c(F)cccc2F)cc1	x	n	x	n	32µM
CC(=O)N(C)c1ccc(/C=C2\C=Cc3ccccc32)cc1	x	n	x	x	u
CCC(=O)OCOc1ccc(/C=C2/CCC(CN(C)C)C2=O)cc1 (stereo unspecified)	x	n	x	n	1.12µM
CC(C)CCn1c(=O)c2cccnc2n(CC(=O)Nc2ccccc2F)c1=O	x	n	x	n	n
Cc1ccc(S(=O)(=O)N2CCN(c3nc(-c4ccc(F)cc4)nc4cc(Cl)ccc34)CC2)cc1	x	n[0.457 µM]	x	x	n
O=C1ON=C(c2ccccc2)/C1=C/c1cccnc1	n	n	n	n	n
COc1cccc(N2CCN(CC(=O)NCc3cccc(OC)c3OC)CC2)c1	x	x	x	n	x
O=C(O)c1ccc2nc(-c3cc4cccc(O)c4oc3=O)[nH]c2c1	x	n	x	-54	n
Cn1cnnc1SCC(=O)c1cc2ccccc2oc1=O	n	n	n	n	7.1µM
O=C1CC(Sc2nnc(-c3ccccc3O)o2)C(=O)N1c1ccccc1 (stereo unspecified)	n	n	n	n	u
CN(C)c1ccc(N2C(=O)CC(Sc3ccccc3C(=O)O)C2=O)cc1 (stereo unspecified)	n	n	x	n	79µM
O=C(Cn1ncc2c3ccccc3n(Cc3ccccc3F)c2c1=O)NC1CC1	x	n	n	n	n
Cc1nnc(NC(=O)c2nc(S(=O)(=O)Cc3ccccc3C)ncc2Cl)s1	x	n	n	n	50µM
COC(=O)[C@]1(C#N)CC(=O)N(c2ccccc2)[C@@H]1c1ccccc1	x	x	x	n	x
COc1cc(O)oc1C=Nc1ccc(C(=O)O)cc1	n	n	n	-50	n
Cc1cc(C)c(C)c(S(=O)(=O)ON2C(=O)c3ccccc3C2=O)c1C	n	n	n	n	1.26µM
C=CCN1C=C2C(=O)C(C)(OC(=O)c3ccc(OC)cc3)C(=O)C(c3ccco3)=C2C=C1CCCC (stereo unspecified)	n[11.5 µM]	n	n	n	7.08µM
Cc1cc(C)c2cc(CN(CCO)C(c3nnnn3Cc3ccc(F)cc3)C(C)C)c(=O)[nH]c2c1 (stereo unspecified)	n	x	n	x	x
NC(=N\N=Cc1ccccc1)/C(N)=N/N=Cc1ccccc1	x	n	x	n	n
Cc1ccc(-n2nc(CO)c(C(=O)NC(C)CCCc3ccccc3)n2)cc1C (stereo unspecified)	x	n	x	n	n
O=C1N=c2ccccc2=C1c1sc(Nc2ccc(O)cc2)nc1O	n	n	n	-64.7	n
CCCN(CCC)C1=N/C(=C\c2ccco2)C(=O)N1c1ccccc1	n	n	n	n	25µM
SMILES	PKM2 activator	TrxR1 substrate	GALK inhibitor	PI4K2A block	rTrxR1 inhibitor
CCOC(=S)SCc1cn2ccc(C)cc2n1	7.94µM	n	n	n	n
O=C1ON=C(c2ccccc2)/C1=C/c1ccc(O)c(O)c1	x	n[2.29 µM]	u	n	u
CCCCC(=O)Nc1ccc(C(=O)NCC2COc3ccccc3O2)cc1 (stereo unspecified)	x	x	x	n	x
O=S(=O)(c1cccc(Cl)c1)N1CCN(S(=O)(=O)c2ccc3c(c2)OCCO3)CC1	x	n	x	n	n
COc1ccc2cc3[n+](cc2c1O)CCc1cc2c(cc1-3)OCO2	x	x	x	-52	x
CCCCOc1ccc(CNC(=O)c2cnc3sc(N4CCC(C)CC4)nn3c2=O)cc1	x	n	x	n	n
Cc1ccc(-c2nn(-c3ccccc3)cc2C2SCC(=O)N2Cc2ccccc2)o1 (stereo unspecified)	u	n	n	n	56.2µM
COC(=O)c1cscc1S(=O)(=O)Cc1ccccc1	n	n	n	n	20µM
